In PubChem BioAssay (NCI) one finds growth data, which are given here for 20 compounds.

About 83,000 compounds went through this panel and 20% of them were active in at least one assay; those are over-represented in the sample as a whole.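 Step 1: grow cells in 96-well plates. Step 2: add test compound at a single concentration. Step 3: incubate 48 h. Step 4: record percent growth.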 Unmarked numbers belong to inactive results. Calls of active or inactive are those of the source. The calls were made as follows: active = growth percent below 10; inactive = the rest.

Among the test systems are HCT-15 colon; HT29 colon; SNB-75 CNS; SNB-19 CNS; U251 CNS; PC-3 prostate; SK-MEL-5 melanoma; UACC-62 melanoma; LOX IMVI melanoma; SK-MEL-28 melanoma.
Test in all cases: NCI-60 one-dose screen, 48 h (100 = growth as untreated, 0 = no growth, -100 = all killed)
Conditions in all cases: 10 µM unless noted

With `CC(C)[C@@]12C[C@@H](OC(=O)C3CO3)[C@@](C)(O1)[C@@H]1CC[C@@H](C)[C@H]1[C@@H]2OC(=O)/C=C/c1ccccc1` (stereo not given in full), the growth in the experiment with HCT-15 colon is 98.1%; in the experiment on HT29 colon it was 93.9%; in the experiment with SNB-75 CNS, 80.5%; in the experiment with SNB-19 CNS, 94.4%; with U251 CNS, 76.1%; with PC-3 prostate, 86.2%. Moreover, the growth in the experiment on SK-MEL-5 melanoma is 97.6%; with UACC-62 melanoma, 77.4%; in the experiment on LOX IMVI melanoma it was 88.5%; in the experiment with SK-MEL-28 melanoma, 110%.
As for `CC1(C)CC(=O)c2cc3c(N)c(C(=O)Nc4ccc(Cl)cc4)sc3nc2C1`, the growth in the experiment on HCT-15 colon was 108%; in the experiment on HT29 colon, 96.4%; in the experiment with SNB-75 CNS, 114%; in the experiment with SNB-19 CNS, 114%; with U251 CNS, 103%; with PC-3 prostate it was 105%. For the same compound, the growth is 96% with SK-MEL-5 melanoma, 105% in the experiment on UACC-62 melanoma, 109% with LOX IMVI melanoma and 118% with SK-MEL-28 melanoma.
Consider `O=C(CCl)Nc1cc(O)c2c(c1)C(=O)c1cccc(O)c1C2=O`, for which the growth in the experiment on HCT-15 colon was -82.2% (active); in the experiment on HT29 colon, -88% (active); with SNB-75 CNS, 7.38% (active); in the experiment on SNB-19 CNS, -36.5% (active); with U251 CNS, -96.2% (active); in the experiment with PC-3 prostate, -63.6% (active). For the same compound, the growth was -95% (active) with SK-MEL-5 melanoma, -67.3% (active) with UACC-62 melanoma, -68.2% (active) in the experiment with LOX IMVI melanoma and 2.89% (active) in the experiment with SK-MEL-28 melanoma.
For the compound `C=C(C)[C@@H]1CC[C@]2(C(=O)NS(=O)(=O)c3ccccc3)CC[C@]3(C)[C@H](CC[C@@H]4[C@@]5(C)CC[C@H](OC(=O)NS(=O)(=O)c6ccccc6)C(C)(C)[C@@H]5CC[C@]43C)[C@@H]12`, the growth in the experiment with HCT-15 colon was 5.41% (active); with HT29 colon, 20.8%; with SNB-75 CNS, 45.3%; in the experiment on SNB-19 CNS, 14.4%; in the experiment with U251 CNS it was 13%; in the experiment on PC-3 prostate it was 7.83% (active). Besides, the growth in the experiment with SK-MEL-5 melanoma was -24.6% (active); in the experiment on UACC-62 melanoma it was -83.1% (active); with LOX IMVI melanoma it was 4.7% (active); in the experiment on SK-MEL-28 melanoma, -16.3% (active).
For the compound `O=C1OC(/C=C/c2ccccc2)=NC/1=C/c1ccccc1[N+](=O)[O-]`, the growth was 97.9% in the experiment with HCT-15 colon; 98.2% with HT29 colon; 82% in the experiment on SNB-75 CNS; 104% with SNB-19 CNS; 100% in the experiment on U251 CNS; 92.7% in the experiment on PC-3 prostate. The growth in the experiment with SK-MEL-5 melanoma was 99.8%; in the experiment with UACC-62 melanoma, 110%; in the experiment with LOX IMVI melanoma, 89.1%; in the experiment with SK-MEL-28 melanoma, 97.3%.
Consider `C=CCOC(=O)C1=C(C)NC2=C(C(=O)CC(C)(C)C2)C1c1ccc(OC)cc1` (stereo not given), for which the growth was 105% in the experiment on HCT-15 colon; 102% in the experiment on HT29 colon; 81.2% with SNB-75 CNS; 92.2% in the experiment with SNB-19 CNS; 103% in the experiment with U251 CNS; 88.3% with PC-3 prostate. Also, the growth in the experiment on SK-MEL-5 melanoma is 108%; in the experiment on UACC-62 melanoma, 81.1%; in the experiment on LOX IMVI melanoma it was 102%; in the experiment on SK-MEL-28 melanoma it was 104%.
For the compound `CCC(=O)NC1=C(Cl)C(=O)C(NC(=O)CC)=C(Cl)C1=O`, the growth with HCT-15 colon is 101%; in the experiment with HT29 colon, 106%; in the experiment with SNB-75 CNS, 107%; with SNB-19 CNS, 115%; in the experiment on U251 CNS it was 92.8%; in the experiment on PC-3 prostate, 91.4%. Moreover, the growth in the experiment with SK-MEL-5 melanoma was 96.3%; with UACC-62 melanoma it was 102%; in the experiment with LOX IMVI melanoma, 66.6%; with SK-MEL-28 melanoma it was -1.93% (active).
As to `CC(C)(C)c1ccc(OC(=O)Nc2ccccc2)cc1`, the growth is 104% in the experiment on HCT-15 colon; 101% in the experiment on HT29 colon; 106% in the experiment on SNB-75 CNS; 109% with SNB-19 CNS; 101% in the experiment with U251 CNS; 96.3% in the experiment on PC-3 prostate. For the same compound, the growth was 104% in the experiment with SK-MEL-5 melanoma, 110% in the experiment with UACC-62 melanoma, 102% in the experiment with LOX IMVI melanoma and 122% with SK-MEL-28 melanoma.
Take `CCC(=O)OCc1ccc(OC)cc1`: the growth in the experiment on HCT-15 colon was 108%; with HT29 colon, 102%; with SNB-75 CNS it was 104%; with SNB-19 CNS it was 100%; in the experiment on U251 CNS it was 97.3%; in the experiment with PC-3 prostate it was 88.1%. The growth in the experiment on SK-MEL-5 melanoma is 108%; in the experiment with UACC-62 melanoma it was 105%; with LOX IMVI melanoma it was 98%; with SK-MEL-28 melanoma, 111%.
Consider `Fc1ccc(-c2nc(-c3ccc(-c4nc5ccc(F)cc5[nH]4)cc3)no2)cc1`, for which the growth in the experiment on HCT-15 colon was 86.1%; in the experiment on HT29 colon, 84.7%; in the experiment with SNB-75 CNS, 57.6%; in the experiment with SNB-19 CNS, 82.5%; in the experiment with U251 CNS, 82.9%; in the experiment with PC-3 prostate, 68.7%. Also, the growth is 74.4% in the experiment on SK-MEL-5 melanoma, 75.5% with UACC-62 melanoma, 43.5% with LOX IMVI melanoma and 80.5% with SK-MEL-28 melanoma.
Turning to `COc1ccccc1/C=N\Nc1ccc([N+](=O)[O-])cn1`, the growth in the experiment on HCT-15 colon was 102%; in the experiment on HT29 colon, 107%; in the experiment on SNB-75 CNS, 110%; with SNB-19 CNS it was 103%; with U251 CNS, 101%; in the experiment with PC-3 prostate it was 98.8%. The growth was 102% in the experiment on SK-MEL-5 melanoma, 100% with UACC-62 melanoma, 98.5% with LOX IMVI melanoma and 120% in the experiment with SK-MEL-28 melanoma.
Regarding `O=C(NCCN1CCCC1)n1cc(-c2ccncc2)c(-c2cc(O)cc(Cl)c2)n1`, the growth in the experiment with HCT-15 colon is 88.6%; in the experiment with HT29 colon, 90.1%; in the experiment on SNB-75 CNS, 110%; with SNB-19 CNS, 98.5%; in the experiment on U251 CNS, 82.9%; with PC-3 prostate, 103%. In addition, the growth in the experiment with SK-MEL-5 melanoma was 62.9%; in the experiment with UACC-62 melanoma, 34.6%; with LOX IMVI melanoma, 79.7%; with SK-MEL-28 melanoma, 36.7%.
Consider `COc1ccc(/C(C)=N/NC(=O)CSc2nc3ccccc3c(=O)n2CCc2ccc(S(N)(=O)=O)cc2)cc1`, for which the growth in the experiment with HCT-15 colon was 65.3%; in the experiment on HT29 colon, -10% (active); in the experiment with SNB-75 CNS it was -26.2% (active); in the experiment with SNB-19 CNS, 35.4%; in the experiment on U251 CNS, -32.9% (active); with PC-3 prostate, -12.8% (active). The growth in the experiment with SK-MEL-5 melanoma was -26.3% (active); in the experiment on UACC-62 melanoma, 27.3%; in the experiment with LOX IMVI melanoma, 28.3%; in the experiment on SK-MEL-28 melanoma it was 43.1%.
Turning to `Cc1ccc(NC(=O)c2cc(NCc3cc(O)ccc3O)ccc2O)cc1`, the growth in the experiment on HCT-15 colon was 86.3%; in the experiment on HT29 colon, 82.9%; in the experiment on SNB-75 CNS, 97.8%; in the experiment on SNB-19 CNS, 99.8%; with U251 CNS, 95.4%; with PC-3 prostate it was 74%. Moreover, the growth in the experiment on SK-MEL-5 melanoma was 88.6%; in the experiment with UACC-62 melanoma, 81.9%; in the experiment with LOX IMVI melanoma, 94.7%; in the experiment with SK-MEL-28 melanoma, 108%.
Take `Nc1c(C(=O)Nc2ccccc2)sc2nc3c(cc12)C(=O)CCC3`: the growth in the experiment on HCT-15 colon was 27.2%; in the experiment on HT29 colon, 4.34% (active); in the experiment on SNB-75 CNS it was 12.4%; in the experiment with SNB-19 CNS, 36.1%; in the experiment on U251 CNS, 25.7%; in the experiment on PC-3 prostate it was 21.6%. The growth is 25.7% in the experiment with SK-MEL-5 melanoma, 44.1% in the experiment on UACC-62 melanoma, 51.2% in the experiment on LOX IMVI melanoma and 58.7% in the experiment on SK-MEL-28 melanoma.
On to `CNC(=O)c1c(NC(=O)c2ccc(C(C)C)cc2)sc2c1CCC(=O)C2`, for which the growth in the experiment with HCT-15 colon was -40.7% (active); in the experiment with HT29 colon, 3.51% (active); with SNB-75 CNS it was -11.9% (active); with SNB-19 CNS, 8.7% (active); in the experiment with U251 CNS, -20.2% (active); in the experiment with PC-3 prostate it was -40% (active). In addition, the growth with SK-MEL-5 melanoma was -71.4% (active); with UACC-62 melanoma, -54.7% (active); with LOX IMVI melanoma, 1.13% (active); with SK-MEL-28 melanoma, -32.1% (active).
Take `CO[C@H](C(=O)[C@@H](O)[C@@H](C)O)[C@@H]1Cc2cc3cc(O[C@H]4C[C@@H](O[C@H]5C[C@@H](O)[C@H](O)C(C)O5)[C@H](O)C(C)O4)c(C)c(O)c3c(O)c2C(=O)[C@H]1O[C@H]1C[C@@H](O[C@H]2C[C@@H](O[C@H]3C[C@](C)(O)C(=O)C(C)O3)[C@@H](O)C(C)O2)[C@H](O)C(C)O1` (stereo not given in full): the growth was 20.2% in the experiment with HCT-15 colon; -13.9% (active) with HT29 colon; -65.5% (active) in the experiment with SNB-75 CNS; 10.8% in the experiment with SNB-19 CNS; 2.98% (active) in the experiment with U251 CNS; 6.86% (active) in the experiment on PC-3 prostate. The growth in the experiment on SK-MEL-5 melanoma is -32.2% (active); in the experiment with UACC-62 melanoma it was -30.7% (active); in the experiment on LOX IMVI melanoma it was -5.83% (active); in the experiment on SK-MEL-28 melanoma, -18.8% (active).
Regarding `COc1ccc(C(=O)N2N=C(c3ccc(F)cc3)CC2c2cn(-c3ccccc3)nc2-c2ccccc2)cc1` (stereo not given), the growth is 55.9% with HCT-15 colon; 37.6% in the experiment with HT29 colon; 72.5% in the experiment with SNB-75 CNS; 80% in the experiment on SNB-19 CNS; 30.6% in the experiment on U251 CNS; 71.6% in the experiment on PC-3 prostate. Further, the growth with SK-MEL-5 melanoma was 90.7%; in the experiment on UACC-62 melanoma it was 61%; with LOX IMVI melanoma, 41.8%; with SK-MEL-28 melanoma, 71.9%.
For `Cc1ccc(C(CN(C)C)C(=O)c2ccccc2)cc1` (stereo not given), the growth was -12.1% (active) in the experiment on HCT-15 colon; -34.3% (active) with HT29 colon; 54.1% in the experiment on SNB-75 CNS; 85.7% with SNB-19 CNS; 41.7% with U251 CNS; 32.9% in the experiment with PC-3 prostate. In addition, the growth is 64.1% in the experiment on SK-MEL-5 melanoma, 6.99% (active) in the experiment with UACC-62 melanoma, -6.07% (active) in the experiment on LOX IMVI melanoma and 50.7% in the experiment on SK-MEL-28 melanoma.
Take `CCCCCCCCCCCC1=NC(C)(C)CN1CCO`: the growth in the experiment on HCT-15 colon is 18%; in the experiment on HT29 colon, -25.2% (active); in the experiment with SNB-75 CNS, 65.2%; in the experiment with SNB-19 CNS, 100%; in the experiment on U251 CNS, 21.8%; in the experiment on PC-3 prostate, 42.5%. Also, the growth with SK-MEL-5 melanoma is 58.9%; in the experiment with UACC-62 melanoma, -14.3% (active); with LOX IMVI melanoma, 6.59% (active); with SK-MEL-28 melanoma, 68.5%.
